Results on 42 sequences are retold here after publication PMC7819943, “Rice protein-binding microarrays: a tool to detect cis-acting elements near promoter regions in rice”.

The full ranking holds about 68,000 sequences; the median of “fluorescence intensity (a.u.)” is about 9,100, and the highest 2% start at about 16,000. Many of the other results were omitted from the sample, so the highest values are more common in it than they were.

Chain of OsWRKY34 (Q0JBA9 entry or part of it): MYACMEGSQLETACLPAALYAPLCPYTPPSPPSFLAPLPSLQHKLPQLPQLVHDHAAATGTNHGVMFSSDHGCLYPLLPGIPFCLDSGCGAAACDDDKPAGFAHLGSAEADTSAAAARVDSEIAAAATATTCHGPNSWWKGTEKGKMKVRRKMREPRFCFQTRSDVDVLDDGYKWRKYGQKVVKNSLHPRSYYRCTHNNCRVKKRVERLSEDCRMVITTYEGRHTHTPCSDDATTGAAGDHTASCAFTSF

The experiment deals with OsWRKY34 (Oryza sativa, UniProt Q0JBA9 1-250). Kind of experiment: protein-binding microarray (RPBM); PBS, 2% BSA, 51.3 ng/ul salmon testes DNA, 50 uM zinc acetate, 200 nM TF, 25 C, 1 h; high values mean tight binding. As to conditions: protein: recombinant; tags: N-terminal polyhistidine and DsRed monomer fusion (pET32a); label: CyDye5-dUTP incorporated in the synthesized complementary strand; 3' TTTTT single-stranded linker to array surface; dsDNA, one strand shown. The method in brief:
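In PBS with 2% BSA, salmon testes DNA and 50 µM zinc acetate, 200 nM protein was incubated on a custom Agilent array at 25 °C for 1 h and then washed off. The array had been made double-stranded by primer extension with Cy5-dUTP and blocked with 2% BSA. The proteins were transcription factors fused N-terminally to polyhistidine and DsRed, expressed in E. coli BL21-CodonPlus and purified on Ni–NTA. The binding signal is per-feature fluorescence intensity (arbitrary units) from an Axon 4000B scanner.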
As to “CAAAATGTTTGACATCGTTGACTTTTTAGCACATGTTTGACGGAGTCACCTAGTGCAG”, the binding signal was 15300 fluorescence intensity (a.u.).
As for “GGTGTGATATATCTGGTTTTGTGGTTCGGTGGGGTAATTCCGGAGTCACCTAGTGCAG”, the binding signal was 22000 fluorescence intensity (a.u.).
Under “GTGTTTCCCATGGTTTGCACCAGTCTCCTCTGATGCAGTCCGGAGTCACCTAGTGCAG” stands 26400 fluorescence intensity (a.u.).
Under “CGCCGCCGCTCGCCGACGTCGCCGCCATCGCCATTACAGCCGGAGTCACCTAGTGCAG” stands 8980 fluorescence intensity (a.u.); under “ATAACCAACATATTTAGCCTACAATTAAATATTTACTATACGGAGTCACCTAGTGCAG”, 8390 fluorescence intensity (a.u.).
The figure for “AGCTGGCGGCTGGCGGGTGGTGGTGGTGGCTGGCGGCGGGCGGAGTCACCTAGTGCAG” is 13900 fluorescence intensity (a.u.); for “CTATAGGTGGATTTTTAGGGACTCACCCGTAAAAACAGGTCGGAGTCACCTAGTGCAG” it is 26800 fluorescence intensity (a.u.).
For “GTCAAATTTCTGTGCTCCATAAGATCTCTTCTCTTTTTTTCGGAGTCACCTAGTGCAG”, the binding signal is 16700 fluorescence intensity (a.u.).
Under “AGCGATACTCTACTGCTACCTTGTCCCAACATGCTGGGCTCGGAGTCACCTAGTGCAG” stands 8260 fluorescence intensity (a.u.); under “CCTTGTCTGTACTCTCTCTACTTTCCACCTCTATCCGCCTCGGAGTCACCTAGTGCAG”, 9420 fluorescence intensity (a.u.); under “GCTGGGAGGGAGGAGCGGGAGGCGGCGCGGCGCGTGGAGGCGGAGTCACCTAGTGCAG”, 8580 fluorescence intensity (a.u.).
Consider “TCAGTCATCGTAAATTATTGTGATTTTTTAGGGAGGGGTGCGGAGTCACCTAGTGCAG”, for which the binding signal was 9130 fluorescence intensity (a.u.).
Turning to “CTTCTACTGCGTCGACTTGGAATTTTGCCGAATCTTTTTTCGGAGTCACCTAGTGCAG”, the binding signal was 10400 fluorescence intensity (a.u.).
As for “CCGCCGCTTCCTCGCCACCGCCGCTGCCGCCGCCACTTCCCGGAGTCACCTAGTGCAG”, the binding signal was 19400 fluorescence intensity (a.u.).
Under “AATGGTCAAACATGTGAGAAAAAGTCAACGGCGTTATCTACGGAGTCACCTAGTGCAG” stands 15500 fluorescence intensity (a.u.); under “GAATTCATACTTTTTCCTATATTTATCTTTGGCCTTAATCCGGAGTCACCTAGTGCAG”, 8560 fluorescence intensity (a.u.); under “ACACCATGTTTCCACATTGCATTTCCTTCTGTTTTTTCTTCGGAGTCACCTAGTGCAG”, 17600 fluorescence intensity (a.u.).
Regarding “CGGCGTCTCTACCTCTACGAATCAGGTCAGGCTTCGATCCCGGAGTCACCTAGTGCAG”, the binding signal is 8380 fluorescence intensity (a.u.).
The figure for “AGGGTGGGTTATATTTGAGCTGGTTAGCAAAAACTATAATCGGAGTCACCTAGTGCAG” is 17900 fluorescence intensity (a.u.); for “CGCTTCCATCTCTCTCTGTCTCTCTTCTTTTTGACCTCTTCGGAGTCACCTAGTGCAG” it is 11900 fluorescence intensity (a.u.); for “CTCTCTCTGCCATATCCTGTGCTTTTCTTGTATTCCATCCCGGAGTCACCTAGTGCAG” it is 11400 fluorescence intensity (a.u.).
Under “GCTCTATCTTTACTCGCCATTTAATCGTTGCCTCGCGCTCCGGAGTCACCTAGTGCAG” stands 16900 fluorescence intensity (a.u.); under “ATTTTGACTTTTTCTTGTACTGTTTGACCATTCATCTTATCGGAGTCACCTAGTGCAG”, 16200 fluorescence intensity (a.u.).
Under “ACTATGGGCTTTTGCATCAACAATTGCGAATTTTTTGTATCGGAGTCACCTAGTGCAG” stands 9280 fluorescence intensity (a.u.); under “GTGGGATTCGCCTGCTTGCTTGCTGGGGCCTTGGGAAATGCGGAGTCACCTAGTGCAG”, 8230 fluorescence intensity (a.u.).
Turning to “GGGGTGGGGTTGGCGGCGACGCGGGCGAGGCCGAGGAGGACGGAGTCACCTAGTGCAG”, the binding signal was 13400 fluorescence intensity (a.u.).
Take “AGGAAAACACTTAGATGGGCCGGATTACTTATCGAAATTTCGGAGTCACCTAGTGCAG”: the binding signal was 8360 fluorescence intensity (a.u.).
Under “CATCCGTATGATTCGACTTTTTTTTCACGTTGATTTTATACGGAGTCACCTAGTGCAG” stands 9050 fluorescence intensity (a.u.); under “CTTCGTCTCCGCTCCTCTCCGCCGCCTCGTCTCGTCGCCTCGGAGTCACCTAGTGCAG”, 8430 fluorescence intensity (a.u.).
For the sequence “GGAGGAGCGGTGCGTGGGGTCAGCGGCCGGCGGGAGGGCACGGAGTCACCTAGTGCAG”, the binding signal is 9670 fluorescence intensity (a.u.).
The figure for “CCTTTTTTTTTCCGAGTGTGTGGCTCTCAGATGGAGTTAGCGGAGTCACCTAGTGCAG” is 8450 fluorescence intensity (a.u.); for “AGCTGAGGGGCGGCGGCGGCTGGCAAGGGGCGGCGGCGGCCGGAGTCACCTAGTGCAG” it is 10900 fluorescence intensity (a.u.).
Under “CCACGATCACATTCACCTCCCATCCCACGACGTTGCTCTCCGGAGTCACCTAGTGCAG” stands 8850 fluorescence intensity (a.u.); under “ACTCACTTCAAAATTTTCACATCCTCTCTCATCATTTTTTCGGAGTCACCTAGTGCAG”, 11100 fluorescence intensity (a.u.).
Under “CATGCCAATCATAAATAATGACATATTGGTTGACTTTTTGCGGAGTCACCTAGTGCAG” stands 11000 fluorescence intensity (a.u.).
In the case of “CGTTGAGTTGGTTTAGGGGTGGACTGATTTGCCTTTGCCCCGGAGTCACCTAGTGCAG”, the binding signal was 12900 fluorescence intensity (a.u.).
On to “AACCTCCAACCTTTTAATTTCTCACGCGACCATGCACGACCGGAGTCACCTAGTGCAG”, for which the binding signal is 8820 fluorescence intensity (a.u.).
Under “TACATCCGTTTCCGTTTCGTTCTGTTCTGTTCTGTTGTTTCGGAGTCACCTAGTGCAG” stands 29200 fluorescence intensity (a.u.); under “GACCATTATGTTAACTTGGATTAGGGGTAGGCTAGAGATTCGGAGTCACCTAGTGCAG”, 11000 fluorescence intensity (a.u.); under “TTCCAGTTAGCAACGCATTGAGCCATTTTTACATATTCTGCGGAGTCACCTAGTGCAG”, 57100 fluorescence intensity (a.u.).
Under “TCGTTTGATGCGATTTCGGCGGCGATCACCACCACCACCACGGAGTCACCTAGTGCAG” stands 8160 fluorescence intensity (a.u.).
Under “ATACGAGCCAAAGACCGTTGACAAGCTAGTCAACAGTCATCGGAGTCACCTAGTGCAG” stands 8910 fluorescence intensity (a.u.).
